Results reported in the supplement of paper PMC9402605.
± gives the standard deviation of the averaged measurements.

tested on: Caenorhabditis elegans N2; assay: egg-laying rate relative to DMSO control (M9 buffer background) (fraction of control); higher = more egg-laying; conditions: 60 µM, 1 h
Description: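 About 20 young-adult wild-type C. elegans (N2) per well in 96-well plates were exposed to 60 uM compound for 1 h at room temperature, either in M9 buffer (to find stimulators) or in 12.3 mM serotonin + 7.7 mM nicotine (NS, to find inhibitors). Eggs per worm per hour were counted by automated imaging and normalised to the mean of proximal DMSO control wells. Values average the primary screen and two retests of the worm-active (wactive) Egl modulators.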

Row | SMILES | egg-laying rate
1 | CCOc1ccc(/C=C/[N+](=O)[O-])cc1 [wact-385] | 0.274 ± 0.14
